Measured values: the supplement of paper PMC10338343
± gives the standard deviation.

system: MILI (PIWIL2) piRISC loaded with L1MC piRNA (26 nt); assay: pre-steady-state target cleavage rate (min^-1); guide: L1MC piRNA 5'p-UAACUAAAUACUAUGCAAGCUGUAGG; MIWI and MILI are mouse PIWI proteins and EfPiwi is from a freshwater sponge; tags in brackets are library labels; higher = faster piRNA-guided slicing of the target; details: auxiliary factor: 500 nM mouse GTSF1
Outline: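 Reactions were run for 0–8 or 0–960 min at 33 °C in HEPES–potassium acetate buffer, combining 1 nM active affinity-purified piRISC with one synthetic guide, […] transcribed, DNA-blocked target RNA library and, in some cases, 500 nM GTSF1 partner protein. Sequencing of uncleaved targets followed, with normalisation to depth and to weakly complementary targets. Three trials were pooled, k3 was capped at 0.0001 min^-1, and the pre-steady-state cleavage rate was taken from a burst-and-steady-state fit.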
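Note: 1 nM active piRISC with 0.1 nM target library at 33 °C single turnover.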

| Sequence | pre-steady-state target cleavage rate |
| --- | --- |
| UCCUGGAUGUCGAUGCAUAGUACUUAGUUA | 0.025 ± 0.0066 |
| UCCUGGAUGAGCUUGGAUAGUUUUUAGUUA | 0.0261 ± 0.0072 |
| UCCUGGAUGUCGUUGCAGAGUAUUUAGUUA | 0.0117 ± 0.0043 |
| UCCUGGAUGUCGAUGCAUAGUCUUUAGUUA | 0.0205 ± 0.0056 |
| UCCUGGUACUGCUUGCAUAGUUUUUAGUUA | 0.0403 ± 0.012 |
| UCCUGGAUGUGCUUGCAAAGUAAUUAGUUA | 0.0171 ± 0.0056 |
| UCCUGGAUCAGCUAGCAUAGUAUUUUGUUA | 0.19 ± 0.021 |
| UCCUGGUACAGGUUGCAUAGUAUUUUGUUA | 0.189 ± 0.042 |
| UCCUGGAUGUCGUUGCAUAGUUAUUUAGUUA | 0.00477 ± 0.0039 |
| UCCUGGAACAGCUUGGUUAGUAUUUAGUAA | 0.188 ± 0.035 |
| UCCUGGAUGUCGAUGCAUAGUAAUUUAGUUA | 0.0247 ± 0.008 |
| UCCUGGAUGAGCUUGCAUAGUUAUUUAGUUA | 0.0115 ± 0.0045 |
| UCCUGGAUCAGCUUGCAUAGAUAUUUAGUUA | 0.0135 ± 0.004 |
| UCCUGGAUGAGCUUUCAUAGUAUUUAGUUA | 0.15 ± 0.018 |
| UCCUGGAACAGCUUCGUUAGUAUUUAGUUA | 0.181 ± 0.013 |
| UCCUGGAUGUGCUUGGAUAGUAAUUAGUUA | 0.0687 ± 0.014 |
| UCCUGGAUGACCUUGCAUACUAUUUAGUUA | 0.062 ± 0.019 |
| UCCUGGUAGUGCUUGCAUAGUAUUUAGUUA | 0.184 ± 0.018 |
| UCCUGGAUGUCCUUGCAUAGUAUAUAGUUA | 0.149 ± 0.026 |
| UCCUGGAUGUCGAAGCAUAGUAUAUAGUUA | 0.0508 ± 0.015 |
| UCCUCCUUCAGCUAGCAUAGUAUUUAGUUA | 0.228 ± 0.017 |
| UCCUGGAACAGCUUGGUAAGUAUUUAGUAA | 0.11 ± 0.017 |
| UCCUGGAUGUCGUUGCCUAGUAUUUAGUUA | 0.0556 ± 0.0094 |
| UCCUGGAUCAGCUAGCAUAGUAUUUAGAUA | 0.0957 ± 0.019 |
